Records with an inconclusive call do not appear. Calls of active or inactive are those of the source. Unless noted, calls follow the shape of the dose curve; as a rule, active = well fitted curve in the direction sought with a large enough effect in the repeat runs; inconclusive = weak or mixed curves; inactive = no such curve, though single readings can be large; an effect the other way counts as inactive or inconclusive.
How the values were obtained:
[1] = qHTS assay to identify aromatase inhibitors - cell viability counter screen (AID 743084);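 also: cells stimulated with testosterone during compound exposure; nearly all actives have a fitted effect of over 55% in size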
[2] = molecular target: Aryl hydrocarbon receptor (Homo sapiens) (UniProt P35869); experiment: qHTS assay to identify small molecule that activate the aryl hydrocarbon receptor (AhR) signaling pathway (AID 743085);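 also: HG2L7.5c1 human HepG2 liver cells with stably integrated DRE-driven firefly reporter; series mostly up to about 70 µM; nearly all actives have a fitted effect of over 15% in size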
Sequence of Aryl hydrocarbon receptor (Homo sapiens) (P35869 whole entry, looked up): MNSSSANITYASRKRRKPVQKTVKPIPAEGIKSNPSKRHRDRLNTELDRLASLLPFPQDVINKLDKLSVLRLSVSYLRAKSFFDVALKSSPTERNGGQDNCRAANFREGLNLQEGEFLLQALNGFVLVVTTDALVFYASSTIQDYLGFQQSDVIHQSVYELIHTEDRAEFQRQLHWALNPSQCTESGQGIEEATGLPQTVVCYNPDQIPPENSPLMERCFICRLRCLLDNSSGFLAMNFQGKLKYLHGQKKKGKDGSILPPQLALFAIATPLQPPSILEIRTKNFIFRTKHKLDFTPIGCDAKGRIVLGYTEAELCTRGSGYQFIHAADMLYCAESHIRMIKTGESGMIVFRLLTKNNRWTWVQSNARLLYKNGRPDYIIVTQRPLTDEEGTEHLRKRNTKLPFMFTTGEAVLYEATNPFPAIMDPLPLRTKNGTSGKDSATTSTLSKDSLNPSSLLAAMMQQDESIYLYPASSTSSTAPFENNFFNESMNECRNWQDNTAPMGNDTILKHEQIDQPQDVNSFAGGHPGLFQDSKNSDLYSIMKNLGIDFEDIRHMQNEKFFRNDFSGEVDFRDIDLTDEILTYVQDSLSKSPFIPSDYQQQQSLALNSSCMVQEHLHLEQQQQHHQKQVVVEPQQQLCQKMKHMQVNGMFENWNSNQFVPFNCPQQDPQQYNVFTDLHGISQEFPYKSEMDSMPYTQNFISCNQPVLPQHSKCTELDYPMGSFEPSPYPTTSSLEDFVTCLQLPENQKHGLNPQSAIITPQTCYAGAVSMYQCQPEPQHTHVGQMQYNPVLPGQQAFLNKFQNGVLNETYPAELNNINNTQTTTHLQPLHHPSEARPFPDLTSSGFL
Summary of the method: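 Cell line HG2L7.5c1 (human hepatoma, 20× DRE-luc). Plated, 5 h 37C, compound/DMSO added, 24 h 37C. CellTiter-Fluor 30 min 37C → fluorescence; then ONE-Glo 30 min RT → luminescence.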

[3] = qHTS assay to identify small molecule that activate the aryl hydrocarbon receptor (AhR) signaling pathway - cell viability counter screen (AID 743086);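 also: HepG2 liver cells carrying the AhR DRE luciferase reporter; series mostly up to about 70 µM; nearly all actives have a fitted effect of over 45% in size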
Summary of the method: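 Cytotoxicity counter screen: CellTiter-Fluor signal (30 min, 37 C) in 4000 HepG2 cells/well carrying the DRE-luciferase reporter, following 24 h compound exposure at 37 C.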

[4] = molecular target: Peroxisome proliferator-activated receptor gamma (Homo sapiens) (UniProt P37231); experiment: qHTS assay to identify small molecule agonists of the peroxisome proliferator-activated receptor gamma (PPARg) signaling pathway (AID 743094; active = well fitted activation curve with a large enough effect in the signal ratio in the repeat runs, not every such curve was filed as active; the % refers to the signal ratio)
Sequence of Peroxisome proliferator-activated receptor gamma (Homo sapiens) (P37231 whole entry, looked up): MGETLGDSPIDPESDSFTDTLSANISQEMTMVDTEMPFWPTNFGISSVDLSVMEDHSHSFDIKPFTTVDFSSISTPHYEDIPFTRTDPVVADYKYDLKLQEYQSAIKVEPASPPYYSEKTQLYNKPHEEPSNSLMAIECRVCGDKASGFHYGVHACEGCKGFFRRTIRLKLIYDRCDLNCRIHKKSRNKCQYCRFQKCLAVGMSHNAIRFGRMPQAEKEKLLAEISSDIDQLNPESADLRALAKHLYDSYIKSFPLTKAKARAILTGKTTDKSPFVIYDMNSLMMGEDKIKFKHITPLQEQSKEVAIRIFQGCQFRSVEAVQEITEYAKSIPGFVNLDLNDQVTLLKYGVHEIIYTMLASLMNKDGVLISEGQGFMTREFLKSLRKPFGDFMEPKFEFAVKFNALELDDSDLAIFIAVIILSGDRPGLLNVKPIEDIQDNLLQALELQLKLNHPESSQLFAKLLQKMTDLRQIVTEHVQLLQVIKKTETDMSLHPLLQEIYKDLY
Summary of the method: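 Fluorescence-based beta-lactamase readout in HEK293H PPARg UAS-bla cells after 17 h compound exposure (37C) and 1 h B/G FRET substrate incubation at room temperature.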

[5] = qHTS assay to identify small molecule antagonists of the peroxisome proliferator-activated receptor gamma (PPARg) signaling pathway - cell viability counter screen (AID 743194); settings: Potency: co-treated with 50 nM rosiglitazone; also: nearly all actives have a fitted effect of over 55% in size
Summary of the method: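 Viability was measured as CellTiter-Glo luminescence in GeneBLAzer PPARg UAS-bla HEK293H cells. These cells had been exposed 17 h at 37 C to compounds together with rosiglitazone at 50 nM final, with the beta-lactamase readout taken in the same wells.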

[6] = qHTS assay for small molecule agonists of the antioxidant response element (ARE) signaling pathway (AID 743202; active = well fitted activation curve with a large enough effect in the signal ratio in the repeat runs, not every such curve was filed as active; the % refers to the signal ratio)
Summary of the method: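 Beta-lactamase reporter activity, read as fluorescence intensity, reflects ARE/Nrf2 pathway induction in HepG2 cells after 16 h compound exposure at 37 C; substrate loading was 2 h at room temperature.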

[7] = qHTS assay for small molecule agonists of the antioxidant response element (ARE) signaling pathway - cell viability counter screen (AID 743203; calls by dose curve; also: nearly all actives have a fitted effect of over 55% in size)
Summary of the method: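 Parallel cytotoxicity read-out for the ARE-bla screen: HepG2 reporter cells, 16 hrs with compounds, then CellTiter-Glo luminescence.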

[8] = qHTS assay for small molecule activators of the heat shock response signaling pathway (AID 743210; active = well fitted activation curve with a large enough effect in the signal ratio in the repeat runs, with a control signal flat, not every such curve was filed as active; the % refers to the signal ratio;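 also: HeLa cells with beta-lactamase reporter driven by heat shock elements; series mostly up to about 63 µM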)
Summary of the method: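 Fluorescence from a cleaved B/G FRET substrate (2.5 h, room temp) reports HSE-driven beta-lactamase in HeLa cells treated 5 h at 37 C with DMSO-dissolved compounds.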

[9] = qHTS assay to identify small molecule agonists of the peroxisome proliferator-activated receptor delta (PPARd) signaling pathway - cell viability counter screen (AID 743211); also: nearly all actives have a fitted effect of over 55% in size
Summary of the method: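 HEK293H PPARd-bla, 3000 cells/well; 5 h preincubation 37C/5% CO2; cpd in DMSO, 17 h 37C; B/G FRET substrate 2 h RT; CellTiter-Glo 30 min RT, luminescence.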

[10] = qHTS assay to identify small molecule antagonists of the peroxisome proliferator-activated receptor delta (PPARd) signaling pathway - cell viability counter screen (AID 743213); also: nearly all actives have a fitted effect of over 50% in size
Summary of the method: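 Agonist-stimulated (L165041, 300 nM final) HEK293H PPARd UAS-bla cells are exposed to compounds for 17 h at 37 C, and ATP-based luminescence (CellTiter-Glo) from the same wells reports cytotoxicity.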

[11] = molecular target: Peroxisome proliferator-activated receptor delta (Homo sapiens) (UniProt Q03181); experiment: qHTS assay to identify small molecule antagonists of the peroxisome proliferator-activated receptor delta (PPARd) signaling pathway (AID 743215; active = well fitted inhibition curve with a large enough effect in the signal ratio in the repeat runs, not every such curve was filed as active; the % refers to the signal ratio; also: series mostly up to about 62 µM)
Sequence of Peroxisome proliferator-activated receptor delta (Homo sapiens) (Q03181 whole entry, looked up): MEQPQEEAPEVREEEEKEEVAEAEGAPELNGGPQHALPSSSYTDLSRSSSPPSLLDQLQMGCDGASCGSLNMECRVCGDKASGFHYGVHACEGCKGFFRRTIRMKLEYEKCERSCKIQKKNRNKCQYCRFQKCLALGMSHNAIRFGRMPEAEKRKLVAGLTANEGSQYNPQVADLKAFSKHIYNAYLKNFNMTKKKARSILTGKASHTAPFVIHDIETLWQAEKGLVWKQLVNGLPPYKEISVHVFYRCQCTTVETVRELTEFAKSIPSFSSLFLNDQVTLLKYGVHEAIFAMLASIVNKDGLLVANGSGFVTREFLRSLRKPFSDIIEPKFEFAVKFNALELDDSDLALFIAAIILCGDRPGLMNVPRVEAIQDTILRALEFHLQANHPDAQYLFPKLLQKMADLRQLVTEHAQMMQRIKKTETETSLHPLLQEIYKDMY
Summary of the method: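 Screen format: qHTS, antagonist mode. HEK293H PPARd-bla cells received compound and 300 nM L165041 (final), 17 h, 37 C. Beta-lactamase detected via FRET substrate fluorescence, 2 h, room temperature.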

[12] = molecular target: Bile acid receptor (Homo sapiens) (UniProt Q96RI1); experiment: qHTS assay to identify small molecule antagonists of the farnesoid-X-receptor (FXR) signaling pathway (AID 743217; active = well fitted inhibition curve with a large enough effect in the signal ratio in the repeat runs, not every such curve was filed as active; the % refers to the signal ratio)
Sequence of Bile acid receptor (Homo sapiens) (Q96RI1 whole entry, looked up): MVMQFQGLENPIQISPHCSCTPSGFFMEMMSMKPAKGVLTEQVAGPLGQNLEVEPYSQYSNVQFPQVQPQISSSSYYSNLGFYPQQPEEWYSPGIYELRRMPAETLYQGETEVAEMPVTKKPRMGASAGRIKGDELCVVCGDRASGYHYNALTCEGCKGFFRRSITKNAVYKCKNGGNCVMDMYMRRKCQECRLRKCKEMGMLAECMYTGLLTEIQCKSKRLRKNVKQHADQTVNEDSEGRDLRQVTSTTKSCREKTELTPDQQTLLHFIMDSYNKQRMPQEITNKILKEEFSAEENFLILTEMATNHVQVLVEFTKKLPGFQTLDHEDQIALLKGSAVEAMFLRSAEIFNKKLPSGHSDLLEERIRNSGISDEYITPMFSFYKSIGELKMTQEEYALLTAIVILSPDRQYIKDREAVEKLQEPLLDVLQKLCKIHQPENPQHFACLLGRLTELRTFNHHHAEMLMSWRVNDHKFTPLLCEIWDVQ
Summary of the method: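 Quantitative HTS, beta-lactamase reporter format: FXR-UAS-bla HEK 293T cells co-treated 16 h at 37 °C with compounds and 50 uM final chenodeoxycholic acid, then read by B/G FRET fluorescence.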

[13] = qHTS assay to identify small molecule agonists of the farnesoid-X-receptor (FXR) signaling pathway - cell viability counter screen (AID 743218); also: nearly all actives have a fitted effect of over 45% in size
Summary of the method: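 Same-well cytotoxicity check on FXR-UAS-bla HEK 293T cells: 5 h attachment, 16 h compound at 37 C, CellTiter-Glo luminescence read at room temperature after 30 min.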

[14] = molecular target: Bile acid receptor (Homo sapiens) (UniProt Q96RI1); experiment: qHTS assay to identify small molecule agonists of the farnesoid-X-receptor (FXR) signaling pathway (AID 743220; active = well fitted activation curve with a large enough effect in the signal ratio in the repeat runs, not every such curve was filed as active; the % refers to the signal ratio)
Summary of the method: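 FXR-UAS-bla HEK 293T cells carrying a UAS-driven beta-lactamase reporter were plated for 5 h at 37C/5% CO2, then exposed to DMSO-dissolved Tox21 10K compounds for 16 h at 37C. A LiveBLAzer B/G FRET substrate was loaded for 2 h at room temperature before fluorescence reading.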

[15] = qHTS assay to identify small molecule antagonists of the farnesoid-X-receptor (FXR) signaling pathway - cell viability counter screen (AID 743221; active = well fitted cell-killing curve with a large enough effect in the repeat runs, not every such curve was filed as active; also: nearly all actives have a fitted effect of over 50% in size)
Summary of the method: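 Luminescence from CellTiter-Glo measures cytotoxicity in GeneBLAzer FXR-UAS-bla HEK 293T cells. Cells were exposed to compounds with 50 uM chenodeoxycholic acid (final) for 16 h at 37 C, in wells also used for the reporter readout.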

[16] = qHTS assay for small molecule activators of the heat shock response signaling pathway - cell viability counter screen (AID 743209); also: nearly all actives have a fitted effect of over 50% in size
Summary of the method: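 To flag cytotoxic compounds, HSE-bla HeLa cells plated at 1500 cells/well were dosed for 5 h at 37 C, followed by the reporter FRET read and then CellTiter-Glo, with luminescence recorded 30 min after reagent addition.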

[17] = molecular target: Peroxisome proliferator-activated receptor delta (Homo sapiens) (UniProt Q03181); experiment: qHTS assay to identify small molecule agonists of the peroxisome proliferator-activated receptor delta (PPARd) signaling pathway (AID 743212; calls by dose curve;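 also: HEK293H cells with PPARd UAS beta-lactamase reporter GeneBLAzer system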)
Summary of the method: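 Steps: seed PPARd-bla HEK293H cells; incubate 5 h, 37 C, 5% CO2; add compounds in DMSO; incubate, 37 C; add LiveBLAzer B/G FRET substrate; hold 2 h at room temperature; measure fluorescence.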

[18] = molecular target: Vitamin D3 receptor (Homo sapiens) (UniProt P11473); experiment: qHTS assay to identify small molecule agonists of the vitamin D receptor (VDR) signaling pathway (AID 743222; calls by dose curve)
Sequence of Vitamin D3 receptor (Homo sapiens) (P11473 whole entry, looked up): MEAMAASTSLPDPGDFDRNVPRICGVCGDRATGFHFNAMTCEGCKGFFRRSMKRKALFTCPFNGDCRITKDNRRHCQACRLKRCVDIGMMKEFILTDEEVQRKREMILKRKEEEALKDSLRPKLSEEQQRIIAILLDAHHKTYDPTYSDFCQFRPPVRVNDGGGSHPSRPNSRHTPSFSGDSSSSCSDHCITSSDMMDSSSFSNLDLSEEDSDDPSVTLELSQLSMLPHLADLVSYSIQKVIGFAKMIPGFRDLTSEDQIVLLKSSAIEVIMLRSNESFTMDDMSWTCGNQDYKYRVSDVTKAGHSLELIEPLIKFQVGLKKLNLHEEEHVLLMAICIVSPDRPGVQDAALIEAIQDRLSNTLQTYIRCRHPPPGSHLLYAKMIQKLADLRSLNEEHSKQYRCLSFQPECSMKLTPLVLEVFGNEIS
Summary of the method: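 Using LiveBLAzer B/G FRET detection, agonism was scored in VDR-bla cells exposed overnight (16 h, 37C) to DMSO-dissolved compounds; substrate incubation was 2 h at room temperature.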

[19] = molecular target: Vitamin D3 receptor (Homo sapiens) (UniProt P11473); experiment: qHTS assay to identify small molecule antagonists of the vitamin D receptor (VDR) signaling pathway (AID 743223; active = well fitted inhibition curve with a large enough effect in the signal ratio in the repeat runs, not every such curve was filed as active; the % refers to the signal ratio)
Summary of the method: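 Antagonist mode uses 1alpha,25-dihydroxyvitamin D3 at 3 nM final as stimulus. VDR-bla cells receive compounds in DMSO, incubate 16 h at 37C, then a beta-lactamase FRET substrate for 2 h at room temperature before fluorescence measurement.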

[20] = molecular target: Peroxisome proliferator-activated receptor gamma (Homo sapiens) (UniProt P37231); experiment: qHTS assay to identify small molecule antagonists of the peroxisome proliferator-activated receptor gamma (PPARg) signaling pathway (AID 743191; calls by dose curve; also: series mostly up to about 63 µM; nearly all actives have a fitted effect of over 30% in size)
Summary of the method: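 Beta-lactamase reporter under UAS control in HEK293H PPARg-bla cells; compound treatment 17 h at 37C. Read-out: fluorescence intensity after 1 h room-temperature incubation with LiveBLAzer B/G FRET substrate.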
% is scaled to controls: 0 for no effect and ±100 for the full control effect.

CCN[C@@H](C)Cc1cccc(C(F)(F)F)c1
inactive: Potency [1] | Potency [2] | Potency [3] | outcome [4] | Potency [5] | Potency [6] | Potency [7] | Potency [8] | Potency [9] | Potency [10] | Potency [11] | outcome [12] | Potency [13] | outcome [14] | Potency [15]

CS(=O)(=O)Cl
inactive: Potency [1] | Potency [2] | Potency [3] | Potency [5] | Potency [6] | Potency [7] | Potency [16] | Potency [8] | Potency [9] | outcome [17] | Potency [11] | Potency [13] | Potency [15] | outcome [18] | outcome [19]

CC(C)(C)C(=O)Cl
inactive: Potency [1] | Potency [2] | Potency [3] | Potency [5] | Potency [6] | Potency [7] | Potency [16] | Potency [8] | Potency [9] | outcome [17] | Potency [10] | Potency [11] | outcome [12] | Potency [13] | outcome [14] | Potency [15]

N[C@@H](Cc1ccc(Oc2cc(I)c(O)c(I)c2)c(I)c1)C(=O)O
inactive: Potency [1] | Potency [2] | Potency [3] | Potency [5] | Potency [6] | Potency [7] | Potency [16] | Potency [8] | Potency [9] | outcome [17] | Potency [10] | Potency [11] | outcome [12] | Potency [13] | outcome [14] | Potency [15]

Brc1c(Br)c(Br)c(Br)c(Br)c1Br
inactive: activity change, negative = cytotoxicity [1] -1.05% [at 8.47 µM] | activation [2] -0.623% [at 8.47 µM] | viability change, negative = cytotoxic [3] 2.59% [at 8.47 µM] | activity change, negative = cytotoxicity [5] -21% [at 5.95 µM, co-treated with 50 nM rosiglitazone] | activation [6] -11.1% [at 8.36 µM] | viability change, negative = cytotoxic [7] -9.94% [at 8.36 µM] | activity change, negative = cytotoxicity [16] -1.06% [at 5.95 µM] | activation [8] -1.19% [at 5.95 µM] | activity change, negative = cytotoxicity [9] 3.57% [at 5.95 µM] | activation [17] 3.14% [at 5.95 µM] | viability change, negative = cytotoxic [10] -8.99% [at 6.26 µM] | ratio activity, negative = inhibition [11] -21.8% [at 6.26 µM] | viability change, negative = cytotoxic [13] 26.7% [at 5.95 µM] | activity change, negative = cytotoxicity [15] -6% [at 5.95 µM]

COc1cc(CCN)cc(OC)c1OC
inactive: Potency [1] | Potency [2] | Potency [3] | Potency [20] | Potency [5] | Potency [6] | Potency [7] | Potency [16] | Potency [8] | Potency [9] | Potency [10] | Potency [11] | outcome [12] | Potency [13] | outcome [14] | Potency [15] | outcome [19]

[O-][Br+2]([O-])O
inactive: Potency [1] | Potency [2] | Potency [3] | Potency [20] | Potency [5] | Potency [7] | Potency [16] | Potency [8] | Potency [9] | outcome [17] | Potency [10] | Potency [11] | Potency [13] | outcome [18] | outcome [19]

C#CC(C)(C)O
inactive: Potency [1] | Potency [2] | Potency [3] | Potency [5] | Potency [6] | Potency [7] | Potency [16] | Potency [8] | Potency [9] | outcome [17] | Potency [10] | Potency [11] | outcome [12] | Potency [13] | outcome [14] | Potency [15] | outcome [18] | outcome [19]

— PubChem BioAssay (Tox21)
